In ChEMBL document CHEMBL3988442, “University of Dundee, Small-Polar-MMV Screening Library” (2021):
For some assays here: Potency and affinity values are given separately.

Tests used:
Parameters in all cases: scale not given: direction of the effect not stated beside the values
[1] = target: Protein translocase subunit SecA (Escherichia coli (strain K12)) (UniProt P10408); test: Assay to Identify E. coli SecA ATPase Inhibitors; assay type: functional; conditions: 30 µM
[2] = target: T1, Ubiquitin-activating enzyme e1, putative (Leishmania donovani (strain BPK282A1)) (UniProt E9BSI1); test: Leishmania donovani Ubiquitin Activating Enzyme (LdE1); assay type: functional; conditions: 30 µM
T1 sequence (whole entry): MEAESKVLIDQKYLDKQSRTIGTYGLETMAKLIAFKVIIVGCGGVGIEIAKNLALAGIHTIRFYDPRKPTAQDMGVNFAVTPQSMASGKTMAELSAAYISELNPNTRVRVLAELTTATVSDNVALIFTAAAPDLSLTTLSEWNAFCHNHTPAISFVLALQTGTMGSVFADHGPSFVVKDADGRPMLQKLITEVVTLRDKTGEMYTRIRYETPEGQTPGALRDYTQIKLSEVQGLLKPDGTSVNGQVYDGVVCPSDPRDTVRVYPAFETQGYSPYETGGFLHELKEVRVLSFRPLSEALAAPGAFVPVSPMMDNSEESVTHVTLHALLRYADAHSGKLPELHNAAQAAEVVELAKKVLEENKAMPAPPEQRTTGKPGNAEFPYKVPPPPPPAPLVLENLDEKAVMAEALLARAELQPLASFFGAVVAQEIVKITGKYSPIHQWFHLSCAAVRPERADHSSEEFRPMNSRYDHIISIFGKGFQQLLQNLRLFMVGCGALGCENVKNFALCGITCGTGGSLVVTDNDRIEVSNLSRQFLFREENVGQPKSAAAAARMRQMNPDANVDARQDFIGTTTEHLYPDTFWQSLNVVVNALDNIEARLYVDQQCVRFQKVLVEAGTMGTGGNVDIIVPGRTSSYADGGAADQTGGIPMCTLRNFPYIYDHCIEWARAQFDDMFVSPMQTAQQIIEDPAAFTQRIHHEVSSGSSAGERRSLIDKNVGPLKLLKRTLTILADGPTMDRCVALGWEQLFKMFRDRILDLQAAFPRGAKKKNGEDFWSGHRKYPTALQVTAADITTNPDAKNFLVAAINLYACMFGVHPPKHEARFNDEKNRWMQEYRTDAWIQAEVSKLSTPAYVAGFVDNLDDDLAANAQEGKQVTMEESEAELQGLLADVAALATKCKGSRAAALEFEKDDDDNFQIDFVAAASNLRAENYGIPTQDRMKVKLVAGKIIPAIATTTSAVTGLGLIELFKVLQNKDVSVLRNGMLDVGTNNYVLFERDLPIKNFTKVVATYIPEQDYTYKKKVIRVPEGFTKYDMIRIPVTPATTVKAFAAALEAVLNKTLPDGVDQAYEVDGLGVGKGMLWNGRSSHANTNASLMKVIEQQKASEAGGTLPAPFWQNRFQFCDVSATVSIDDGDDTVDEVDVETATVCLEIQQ

[3] = target: AMP-activated protein kinase, AMPK (Homo sapiens) (UniProt P54646+O43741+P54619+Q9UGJ0+Q9Y478+Q13131+Q9UGI9); test: AMP-dependent Kinase enzyme assay. An in vitro enzyme assay that detects ADP turnover that is directly proportional to AMPK activity. This uses naive AMPK that is activated during the assay with MK-8722; assay type: functional; conditions: 30 µM
[4] = target: Sialic acid-binding Ig-like lectin 9 (Homo sapiens) (UniProt Q9Y336); test: Hs-Siglec9 ALPHAscreen SOP 20170721; conditions: 10 µM
Trypanosoma cruzi = test: Trypanosoma cruzi phosphomannomutase and mannose-1-phosphate guanylyltransferase assay; assay type: functional; conditions: 10 µM
[5] = target: T2, Arginase-2, mitochondrial (Homo sapiens) (UniProt P78540); test: in vitro enzyme assay to detect the production of urea directly proportional to the activity of Arginase II; assay type: functional; conditions: 33.3 µM; further: in the data most compounds retested in dose-response had high values
T2 sequence (whole entry): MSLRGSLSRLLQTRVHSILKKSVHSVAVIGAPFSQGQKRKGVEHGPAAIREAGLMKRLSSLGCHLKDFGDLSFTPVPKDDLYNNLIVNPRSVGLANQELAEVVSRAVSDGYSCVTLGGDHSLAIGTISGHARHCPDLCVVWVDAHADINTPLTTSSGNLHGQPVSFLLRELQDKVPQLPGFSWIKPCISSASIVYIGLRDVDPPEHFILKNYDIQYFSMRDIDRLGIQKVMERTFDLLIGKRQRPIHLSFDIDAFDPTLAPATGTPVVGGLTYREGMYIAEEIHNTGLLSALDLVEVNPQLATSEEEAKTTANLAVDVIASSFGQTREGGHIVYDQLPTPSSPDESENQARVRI

[6] = target: T3, Proteasome subunit beta (Trypanosoma cruzi) (UniProt O96673); test: Trypanosoma cruzi proteasome chymotrypsin-like activity (TcProtChymo) assay.; further: in the data most compounds retested in dose-response had high values; assay type: functional; conditions: 9.37 µM
T3 sequence (whole entry): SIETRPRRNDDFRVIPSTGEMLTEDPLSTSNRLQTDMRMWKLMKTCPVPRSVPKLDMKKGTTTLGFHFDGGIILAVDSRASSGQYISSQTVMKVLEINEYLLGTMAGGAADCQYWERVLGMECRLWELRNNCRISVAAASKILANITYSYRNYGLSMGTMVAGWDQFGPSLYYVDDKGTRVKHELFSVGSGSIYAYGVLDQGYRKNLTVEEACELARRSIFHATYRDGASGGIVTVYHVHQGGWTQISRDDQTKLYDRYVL

Homo sapiens = species on record: Homo sapiens; test: To identify inhibition of the IFN signalling (Jak-Stat) pathway via expression of an eGFP reporter gene under the control of an IFN-stimulated response element (ISRE) containing MxA promoter.; assay type: functional; conditions: 30 µM
[7] = target: T4, Tyrosyl-tRNA synthetase, putative (Trypanosoma cruzi (strain CL Brener)) (UniProt Q4DSP6); test: Trypanosoma cruzi tyrosyl tRNA synthetase (TcYRS) _High Tyrosine SOP; assay type: functional; conditions: 30 µM; further: in the data most compounds retested in dose-response had high values
T4 sequence (whole entry): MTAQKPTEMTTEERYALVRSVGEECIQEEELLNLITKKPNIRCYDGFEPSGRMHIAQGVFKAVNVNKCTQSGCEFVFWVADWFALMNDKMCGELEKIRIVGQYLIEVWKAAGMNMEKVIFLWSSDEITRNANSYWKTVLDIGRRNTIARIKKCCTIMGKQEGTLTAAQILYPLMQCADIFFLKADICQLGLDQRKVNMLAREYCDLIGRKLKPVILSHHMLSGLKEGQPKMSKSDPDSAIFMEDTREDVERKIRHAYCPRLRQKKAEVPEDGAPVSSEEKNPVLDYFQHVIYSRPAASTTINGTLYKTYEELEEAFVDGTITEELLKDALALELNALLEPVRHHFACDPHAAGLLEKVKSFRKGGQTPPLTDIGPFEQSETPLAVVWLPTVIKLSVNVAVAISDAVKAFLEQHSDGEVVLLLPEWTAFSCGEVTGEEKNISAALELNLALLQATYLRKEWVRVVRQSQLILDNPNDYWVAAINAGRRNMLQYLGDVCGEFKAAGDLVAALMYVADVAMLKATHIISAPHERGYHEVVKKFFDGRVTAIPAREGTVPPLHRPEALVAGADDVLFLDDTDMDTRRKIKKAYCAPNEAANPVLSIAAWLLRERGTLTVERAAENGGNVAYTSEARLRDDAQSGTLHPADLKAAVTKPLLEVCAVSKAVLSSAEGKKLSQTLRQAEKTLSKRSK

[8] = target: T4, Tyrosyl-tRNA synthetase, putative (Trypanosoma cruzi (strain CL Brener)); test: Trypanosoma cruzi tyrosyl tRNA synthetase (TcYRS) SOP; assay type: functional; conditions: 30 µM
[9] = target: Chromo domain-containing protein 1 (Saccharomyces cerevisiae (strain ATCC 204508 / S288c) (Baker's yeast)) (UniProt P32657); test: ScCHD-1 Enzyme Inhibition Assay; assay type: functional; conditions: 30 µM; further: in the data most compounds retested in dose-response had high values
Chain of Chromo domain-containing protein 1 (Saccharomyces cerevisiae (strain ATCC 204508 / S288c) (Baker's yeast)) (P32657 whole entry, the tested form may be a part): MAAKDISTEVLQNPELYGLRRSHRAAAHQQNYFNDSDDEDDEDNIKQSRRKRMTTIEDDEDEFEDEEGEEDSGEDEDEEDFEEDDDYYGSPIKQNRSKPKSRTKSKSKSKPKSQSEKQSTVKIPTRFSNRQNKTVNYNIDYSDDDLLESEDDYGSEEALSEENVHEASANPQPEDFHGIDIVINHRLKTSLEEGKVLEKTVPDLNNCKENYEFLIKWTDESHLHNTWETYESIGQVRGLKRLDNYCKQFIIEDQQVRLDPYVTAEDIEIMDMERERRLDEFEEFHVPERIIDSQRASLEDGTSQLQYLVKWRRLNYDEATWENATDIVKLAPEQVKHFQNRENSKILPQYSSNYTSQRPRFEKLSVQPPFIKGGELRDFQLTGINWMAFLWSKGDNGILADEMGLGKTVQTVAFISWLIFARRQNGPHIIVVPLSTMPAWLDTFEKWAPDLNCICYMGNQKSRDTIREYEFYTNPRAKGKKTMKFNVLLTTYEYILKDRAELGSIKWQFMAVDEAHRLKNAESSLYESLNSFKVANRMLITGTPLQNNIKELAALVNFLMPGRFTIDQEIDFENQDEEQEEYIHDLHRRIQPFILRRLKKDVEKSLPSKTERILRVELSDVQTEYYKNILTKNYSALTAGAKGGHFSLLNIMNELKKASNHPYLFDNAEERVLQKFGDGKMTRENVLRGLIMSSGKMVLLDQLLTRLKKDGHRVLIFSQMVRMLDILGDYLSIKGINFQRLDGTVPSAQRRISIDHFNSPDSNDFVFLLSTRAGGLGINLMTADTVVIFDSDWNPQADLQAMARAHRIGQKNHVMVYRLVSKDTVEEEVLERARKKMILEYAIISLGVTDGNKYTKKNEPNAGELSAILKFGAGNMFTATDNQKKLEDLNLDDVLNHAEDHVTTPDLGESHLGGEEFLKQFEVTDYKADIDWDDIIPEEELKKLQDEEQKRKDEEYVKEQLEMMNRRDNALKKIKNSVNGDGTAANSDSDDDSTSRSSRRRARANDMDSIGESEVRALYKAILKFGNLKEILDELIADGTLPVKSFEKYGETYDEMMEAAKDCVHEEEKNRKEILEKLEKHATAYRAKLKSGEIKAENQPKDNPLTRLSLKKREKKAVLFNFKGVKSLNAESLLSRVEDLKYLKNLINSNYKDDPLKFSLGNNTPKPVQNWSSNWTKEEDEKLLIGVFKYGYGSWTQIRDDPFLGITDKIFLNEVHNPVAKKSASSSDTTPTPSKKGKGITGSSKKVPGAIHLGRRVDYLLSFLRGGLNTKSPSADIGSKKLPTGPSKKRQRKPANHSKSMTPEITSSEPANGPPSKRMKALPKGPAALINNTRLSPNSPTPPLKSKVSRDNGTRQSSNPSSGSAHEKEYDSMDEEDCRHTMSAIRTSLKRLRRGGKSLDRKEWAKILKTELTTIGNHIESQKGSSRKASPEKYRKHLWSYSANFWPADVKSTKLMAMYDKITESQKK

Chain of Protein translocase subunit SecA (Escherichia coli (strain K12)) (P10408 whole entry): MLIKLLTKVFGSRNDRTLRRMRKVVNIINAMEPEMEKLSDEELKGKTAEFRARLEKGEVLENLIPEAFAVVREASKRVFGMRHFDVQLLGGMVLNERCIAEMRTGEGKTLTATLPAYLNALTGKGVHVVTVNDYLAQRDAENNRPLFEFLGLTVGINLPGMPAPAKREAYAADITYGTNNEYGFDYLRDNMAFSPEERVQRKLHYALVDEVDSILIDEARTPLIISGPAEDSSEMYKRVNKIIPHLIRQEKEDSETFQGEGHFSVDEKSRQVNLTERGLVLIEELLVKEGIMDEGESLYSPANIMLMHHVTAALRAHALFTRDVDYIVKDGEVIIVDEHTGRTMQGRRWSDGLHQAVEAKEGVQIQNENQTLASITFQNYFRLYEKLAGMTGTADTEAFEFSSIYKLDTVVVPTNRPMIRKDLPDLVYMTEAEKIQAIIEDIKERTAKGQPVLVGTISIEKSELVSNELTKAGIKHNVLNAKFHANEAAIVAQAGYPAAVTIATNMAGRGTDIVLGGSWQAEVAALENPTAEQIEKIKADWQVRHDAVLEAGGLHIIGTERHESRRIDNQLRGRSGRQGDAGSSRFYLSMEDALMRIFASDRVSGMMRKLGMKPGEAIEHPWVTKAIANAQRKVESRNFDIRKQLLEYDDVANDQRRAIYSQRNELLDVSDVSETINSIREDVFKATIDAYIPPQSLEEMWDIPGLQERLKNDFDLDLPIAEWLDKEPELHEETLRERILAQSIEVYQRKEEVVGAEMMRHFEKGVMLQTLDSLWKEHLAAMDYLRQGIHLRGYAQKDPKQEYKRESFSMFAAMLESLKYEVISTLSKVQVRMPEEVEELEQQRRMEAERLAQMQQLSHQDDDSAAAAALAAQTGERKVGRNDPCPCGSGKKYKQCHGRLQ
Chain of Sialic acid-binding Ig-like lectin 9 (Homo sapiens) (Q9Y336 whole entry): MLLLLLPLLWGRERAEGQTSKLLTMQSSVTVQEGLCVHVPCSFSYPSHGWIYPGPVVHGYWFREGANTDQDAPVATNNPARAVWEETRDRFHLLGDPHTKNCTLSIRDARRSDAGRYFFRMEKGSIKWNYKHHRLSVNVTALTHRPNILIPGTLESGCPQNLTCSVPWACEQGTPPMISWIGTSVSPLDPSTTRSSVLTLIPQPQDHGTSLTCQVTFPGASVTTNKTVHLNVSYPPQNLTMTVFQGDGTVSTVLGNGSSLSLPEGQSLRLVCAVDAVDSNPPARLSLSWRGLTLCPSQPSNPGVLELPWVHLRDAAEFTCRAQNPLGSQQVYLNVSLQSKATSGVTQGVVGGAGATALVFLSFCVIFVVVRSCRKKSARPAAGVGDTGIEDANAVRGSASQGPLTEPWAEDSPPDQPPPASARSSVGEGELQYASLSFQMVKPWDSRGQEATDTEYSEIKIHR

Row | Compound | Percent Effect [1] | Percent Effect [2] | Percent Effect [3] | Percent Effect [4] | Percent Effect (Trypanosoma cruzi) | Percent Effect [5] | Percent Effect [6] | Percent Effect (Homo sapiens) | Percent Effect [7] | Percent Effect [8] | Percent Effect [9]
1 | Cc1nccn1-c1cc(CNC(=O)c2ccccn2)ccn1 | -3.33% | 16.4% | 4.31% | 6.49% | 3.33% | -0.455% | 17.6% | 15.2% | 2.15% | 20% | -4.24%
2 | CS(=O)(=O)N1CCOCC2(CN(Cc3ccco3)CCO2)C1 (stereo unspecified) | -1.05% | 5.48% | 3.7% | 1.39% | -1.19% | 4.79% | 5.39% | 1.38% | 6.25% | 11.1% | 0.698%
3 | Cn1cnc2c1C(COCC1CCOCC1)CN(C(=O)c1ccoc1)C2 (stereo unspecified) | 1.37% | 18.7% | 4.82% | -8.07% | 1.38% | -1.63% | 14.5% | -17.8% | 1.06% | 6.41% | -5.31%
4 | O=c1cc2c(nn1CN1CCOCC1)CCC2 | -2.09% | 14.7% | -2.08% | -0.0396% | -0.786% | -6.87% | 11.3% | 14.3% | 6.35% | 15.4% | -8.17%
5 | Cc1ncnc2c1CCN(Cc1ccccn1)CC2 | -2.86% | -2.74% | -0.577% | 1.97% | -3.57% | -0.798% | 1.46% | -16.5% | 3.12% | -1.24% | 5.72%
6 | CCN(CC)C(=O)c1nnn(Cc2ccccc2)c1OC | -6.72% | -1.33% | 3.11% | 2.1% | -4.52% | -4.05% | 8.32% | -11.4% | 6.35% | 5.13% | -1.8%
7 | Cn1cnc2c1C(COCC1CC1)CN(Cc1ccsc1)C2 (stereo unspecified) | -1.29% | 13% | 3.5% | -4.76% | -1.68% | 7.1% | 20.2% | 6.71% | 6.35% | 11.5% | -6.29%
8 | Cc1ccc2cnn(CCC(=O)NCc3c(C)nn(C)c3C)c2c1 | -6.31% | 2.6% | 0.586% | 1.87% | 0.492% | -1.38% | 8.98% | 7.06% | 3.23% | 6.17% | -1.97%
9 | CN(C)C(=O)C1CCCN1CCCNC(=O)c1ccccc1F (stereo unspecified) | -2.29% | 8.22% | -4.32% | 2.43% | -0.783% | 0.909% | 15.6% | 12.8% | 5.38% | 12.5% | -3.39%
10 | Cc1nccc([C@H]2C[C@@H]3CCN(S(=O)(=O)N(C)C)C[C@H]3O2)n1 | -2.42% | 8.11% | -3.13% | 27.4% | 5.18% | 17.6% | 3.35% | -26.1% | 4.3% | 16.1% | -6.72%
11 | Cc1cc(CN2CCN(CCOc3cccc(C#N)c3)CC2)no1 | -2.32% | 15.8% | -0.384% | -11.5% | -1.4% | 1.44% | 10.6% | 3.18% | 5.42% | 23.5% | -5.93%
12 | CCc1nccn1C1CCCN(C(=O)Cc2cn3ccccc3n2)C1 (stereo unspecified) | -4.36% | 8.86% | -1.52% | -5.05% | 3.18% | -1.5% | 13.2% | 17.9% | -1.04% | 10.1% | -29%
13 | O=C(NCc1ccco1)[C@H]1C[C@@H]2CCN(c3ccncn3)C[C@@H]2O1 | -3.35% | 10.7% | 1.73% | 2.91% | 6.56% | -56.5% | 16.9% | -18.7% | 6.25% | 17.5% | -5.87%
14 | O=C(Nc1ccc(N2CCCC2)nc1)N1CCc2ccccc2C1 | -3.4% | 0% | -13.6% | 2.55% | -6.45% | 3.75% | 20.7% | 7.01% | 15.8% | 18.3% | 0.41%
15 | Cc1nccc(-c2cccc(NCC(=O)N3CCCCCCC3)c2)n1 | -8% | -5.26% | 11.7% | -8.15% | -0.28% | -0.36% | 5.16% | 28.6% | 2.46% | -1.24% | -1.53%
16 | O=C(c1cscn1)N1C[C@@H]2[C@@H](C1)OCC(=O)N2CC1CCCC1 | -1.51% | -54.5% | 1.15% | 6.36% | -5.01% | -8.28% | 16.5% | 0.71% | -87.1% | -147% | -3.29%
